Data published in PubChem BioAssay (NCI).
About 79,000 compounds went through this panel and 15% of them were active in at least one assay; those are over-represented in the sample as a whole. Activity calls are given as the source filed them. Rule as the data show it: active = growth inhibition above about 70%; inactive = the rest.

What was measured:
[1] = NCI Yeast Anticancer Drug Screen. Data for the rad52 strain (AID 147);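 also: 0% = growth of vehicle-treated control cultures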; settings: S. cerevisiae rad52 mutant growth inhibition, stronger effect = higher value
Procedure, shortened: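 Growth of repair-deficient yeast cells was compared between compound-treated and vehicle-treated cultures to give percent inhibition.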

[2] = NCI Yeast Anticancer Drug Screen. Data for the rad50EPP+ strain (AID 151);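 also: 0% = growth of vehicle-treated control cultures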; settings: S. cerevisiae rad50 mutant strain, stronger effect = higher value
Procedure, shortened: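 Measured: growth inhibition of rad50EPP+ yeast. Reference: vehicle-treated controls. Screen uses strains with defined genetic alterations in DNA damage repair or cell cycle control.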

[3] = NCI Yeast Anticancer Drug Screen. Data for the mgt1 strain (AID 153); settings: S. cerevisiae mgt1 mutant growth inhibition, stronger effect = higher value
Procedure, shortened: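 Compounds were applied to mgt1 mutant yeast, and growth was then compared against vehicle-treated control cultures to give percent inhibition.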

[4] = NCI Yeast Anticancer Drug Screen. Data for the rad50 strain (AID 155);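 also: 0% = growth of vehicle-only cultures of the same strain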; settings: S. cerevisiae rad50 strain growth inhibition, stronger effect = higher value
Procedure, shortened: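 Vehicle-treated cultures provide the reference for the growth inhibition reported for compound-exposed, repair-deficient yeast.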

[5] = NCI Yeast Anticancer Drug Screen. Data for the mec2-1 strain (AID 157); settings: S. cerevisiae mec2-1 strain, stronger effect = higher value
Procedure, shortened: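 Compounds were applied to mec2-1 yeast cells. Their growth was then compared with that of vehicle-treated cultures to give growth inhibition.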

[6] = NCI Yeast Anticancer Drug Screen. Data for the rad14 strain (AID 159);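 also: 0% = growth of vehicle-treated control cultures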; settings: S. cerevisiae rad14 strain growth inhibition, stronger effect = higher value
Procedure, shortened: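 Inhibition of growth is reported for a repair-deficient yeast mutant following compound treatment, calculated relative to cultures that received vehicle.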

[7] = NCI Yeast Anticancer Drug Screen. Data for the sgs1 mgt1 strain (AID 161);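 also: 0% = growth of cultures given vehicle only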; settings: S. cerevisiae sgs1 mgt1 strain, stronger effect = higher value
Procedure, shortened: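 Yeast cells carrying a defined DNA-repair defect were exposed to test compounds. Growth inhibition was measured relative to vehicle-treated controls.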

[8] = NCI Yeast Anticancer Drug Screen. Data for the CLN2oe strain (AID 163);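 also: 0% = growth of vehicle-only control cultures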; settings: S. cerevisiae CLN2oe strain, stronger effect = higher value
Procedure, shortened: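 Cells of an engineered yeast line with disturbed cell-cycle regulation are treated with compound. Inhibition of growth is then calculated relative to the vehicle-treated reference.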

[9] = NCI Yeast Anticancer Drug Screen. Data for the cln2 rad14 strain (AID 165);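 also: 0% = growth equal to vehicle treated cultures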; settings: S. cerevisiae cln2 rad14 strain, stronger effect = higher value
Procedure, shortened: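 Strain: cln2 rad14 yeast, altered in cell cycle control and DNA damage repair. Read-out: growth inhibition vs vehicle.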

[10] = NCI Yeast Anticancer Drug Screen. Data for the bub3 strain (AID 167); settings: S. cerevisiae bub3 mutant strain, stronger effect = higher value
Procedure, shortened: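 Mutant yeast screening strain plus compound; vehicle-treated cultures serve as the 0% inhibition reference.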

[11] = NCI Yeast Anticancer Drug Screen. Data for the wt2 strain (AID 169); settings: S. cerevisiae wt2 strain growth inhibition, stronger effect = higher value
Procedure, shortened: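 Growth of compound-treated yeast is measured and expressed as inhibition relative to vehicle-only controls.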

[12] = NCI Yeast Anticancer Drug Screen. Data for the mlh1 strain (AID 171);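 also: 0% = growth of vehicle-treated control cultures of the same strain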; settings: S. cerevisiae mlh1 strain growth inhibition, stronger effect = higher value
Procedure, shortened: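 Test agents were incubated with yeast bearing a defined DNA damage repair or cell cycle control alteration; values are growth inhibition normalised to vehicle-treated cultures.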

[13] = NCI Yeast Anticancer Drug Screen. Data for the sgs1 strain (AID 173);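 also: 0% = growth of vehicle-only control cultures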; settings: S. cerevisiae sgs1 mutant, stronger effect = higher value
Procedure, shortened: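 Strain with an altered DNA repair or cell cycle pathway exposed to compound. Growth then measured. Value = inhibition versus vehicle control.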

[14] = NCI Yeast Anticancer Drug Screen. Data for the mlh1 rad18 strain (AID 175); settings: S. cerevisiae mlh1 rad18 strain growth inhibition, stronger effect = higher value
Procedure, shortened: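 A repair-deficient yeast strain is exposed to test compound, and growth is scored relative to vehicle-treated controls.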

[15] = NCI Yeast Anticancer Drug Screen. Data for the rad18 strain (AID 177); settings: S. cerevisiae rad18 mutant growth inhibition, stronger effect = higher value
Procedure, shortened: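 DNA-repair-defective yeast; compound treatment; growth inhibition scored against vehicle.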

[16] = NCI Yeast Anticancer Drug Screen. Data for the wt1 strain (AID 149);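 also: 0% = growth of vehicle-treated wt1 cultures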; settings: S. cerevisiae wt1 strain (SPY 50644) growth inhibition, stronger effect = higher value
Procedure, shortened: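 Each compound is tested on wt1 yeast and the loss of growth versus vehicle gives the inhibition value.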

[17] = at 5.0 µM (retest, dose inferred, filed as 0.5)
[18] = at 50.0 µM (retest, dose inferred, filed as 5.0)

Measured: growth inhibition

CCCCCCC(O)CNCc1ccnc2ccc(OC)cc12 (stereo unspecified)
active: [4]; at 50.0 µM 76.8% | [7]; at 50.0 µM 83.5% | [9]; at 50.0 µM 72.2% | [10]; at 50.0 µM 83.7%
inactive: [1]; at 1.2 µM 5% | [1]; at 3.7 µM 12% | [1]; at 11.0 µM 22% | [1]; at 33.0 µM 35% | [1]; at 100.0 µM 52% | [2]; at 1.2 µM 1% | [2]; at 3.7 µM 2% | [2]; at 11.0 µM 4% | [2]; at 33.0 µM 0% | [2]; at 100.0 µM 2% | [3]; at 1.2 µM 1% | [3]; at 3.7 µM 4% | [3]; at 11.0 µM 17% | [3]; at 33.0 µM 38% | [3]; at 100.0 µM 51% | [4]; at 1.2 µM 5% | [4]; at 3.7 µM 13% | [4]; [17] 8% | [4]; at 11.0 µM 11% | [4]; at 33.0 µM 31% | [4]; [18] 51% | [4]; at 100.0 µM 54% | [5]; at 1.2 µM 4% | [5]; at 3.7 µM 13% | [5]; [17] 7% | [5]; at 11.0 µM 15% | [5]; at 33.0 µM 29% | [5]; [18] 43% | [5]; at 50.0 µM 53.4% | [5]; at 100.0 µM 46% | [6]; at 1.2 µM 13% | [6]; at 3.7 µM 32% | [6]; at 11.0 µM 33% | [6]; at 33.0 µM 33% | [6]; at 100.0 µM 49% | [7]; [17] 23% | [7]; [18] 61% | [8]; at 1.2 µM 9% | [8]; at 3.7 µM 12% | [8]; at 11.0 µM 39% | [8]; at 33.0 µM 49% | [8]; at 100.0 µM 56% | [9]; [17] 14% | [9]; [18] 43% | [10]; at 1.2 µM 1% | [10]; at 3.7 µM 8% | [10]; [17] 20% | [10]; at 11.0 µM 24% | [10]; at 33.0 µM 44% | [10]; [18] 63% | [10]; at 100.0 µM 63% | [11]; at 1.2 µM 4% | [11]; at 3.7 µM 8% | [11]; at 11.0 µM 9% | [11]; at 33.0 µM 14% | [11]; at 100.0 µM 28% | [12]; at 1.2 µM 5% | [12]; at 3.7 µM 9% | [12]; at 11.0 µM 15% | [12]; at 33.0 µM 18% | [12]; at 100.0 µM 35% | [13]; at 1.2 µM 6% | [13]; at 3.7 µM 12% | [13]; at 11.0 µM 18% | [13]; at 33.0 µM 29% | [13]; at 100.0 µM 56% | [14]; [17] 21% | [14]; [18] 61% | [14]; at 50.0 µM 52.2% | [15]; at 1.2 µM 7% | [15]; at 3.7 µM 12% | [15]; at 11.0 µM 8% | [15]; at 33.0 µM 19% | [15]; at 100.0 µM 30%

O=c1ccc2ccccc2c2ccccc12
inactive: [1]; at 1.2 µM -49% | [1]; at 3.7 µM -33% | [1]; at 11.0 µM 52% | [16]; at 1.2 µM -17% | [16]; at 3.7 µM 18% | [3]; at 1.2 µM 3% | [3]; at 3.7 µM 21% | [4]; at 1.2 µM -13% | [4]; at 3.7 µM 7% | [4]; [17] -2% | [4]; at 11.0 µM 66% | [5]; at 1.2 µM -3% | [5]; at 3.7 µM 22% | [5]; [17] 1% | [6]; at 1.2 µM -9% | [6]; at 3.7 µM 1% | [6]; at 11.0 µM 63% | [7]; [17] 6% | [8]; at 1.2 µM 20% | [8]; at 3.7 µM 25% | [9]; [17] 5% | [10]; at 1.2 µM 5% | [10]; at 3.7 µM 47% | [10]; [17] 50% | [11]; at 1.2 µM -27% | [11]; at 3.7 µM 2% | [11]; at 11.0 µM 69% | [12]; at 1.2 µM 15% | [12]; at 3.7 µM 55% | [13]; at 1.2 µM -2% | [13]; at 3.7 µM 12% | [13]; at 11.0 µM 69% | [14]; [17] 39% | [15]; at 1.2 µM -4% | [15]; at 3.7 µM -3%
active: [1]; at 33.0 µM 97% | [1]; at 100.0 µM 99% | [16]; at 11.0 µM 76% | [16]; at 33.0 µM 98% | [16]; at 100.0 µM 99% | [3]; at 11.0 µM 79% | [3]; at 33.0 µM 99% | [3]; at 100.0 µM 99% | [4]; at 33.0 µM 97% | [4]; [18] 98% | [4]; at 50.0 µM 90.9% | [4]; at 100.0 µM 97% | [5]; at 11.0 µM 82% | [5]; at 33.0 µM 99% | [5]; [18] 99% | [5]; at 50.0 µM 93.9% | [5]; at 100.0 µM 100% | [6]; at 33.0 µM 98% | [6]; at 100.0 µM 97% | [7]; [18] 98% | [7]; at 50.0 µM 91.6% | [8]; at 11.0 µM 87% | [8]; at 33.0 µM 100% | [8]; at 100.0 µM 100% | [9]; [18] 99% | [9]; at 50.0 µM 90.4% | [10]; at 11.0 µM 88% | [10]; at 33.0 µM 98% | [10]; [18] 99% | [10]; at 50.0 µM 90.6% | [10]; at 100.0 µM 98% | [11]; at 33.0 µM 98% | [11]; at 100.0 µM 99% | [12]; at 11.0 µM 83% | [12]; at 33.0 µM 99% | [12]; at 100.0 µM 99% | [13]; at 33.0 µM 98% | [13]; at 100.0 µM 98% | [14]; [18] 99% | [14]; at 50.0 µM 90.9% | [15]; at 11.0 µM 76% | [15]; at 33.0 µM 97% | [15]; at 100.0 µM 97%

O=[N+]([O-])c1cc(Cl)cnc1Br
active: [1]; at 11.0 µM 75% | [1]; at 33.0 µM 92% | [1]; at 100.0 µM 97% | [4]; at 11.0 µM 81% | [4]; at 33.0 µM 90% | [4]; [18] 82% | [4]; at 50.0 µM 88.5% | [4]; at 100.0 µM 98% | [5]; at 33.0 µM 85% | [5]; [18] 70% | [5]; at 50.0 µM 76.7%
inactive: [1]; at 1.2 µM 23% | [1]; at 3.7 µM 46% | [16]; at 1.2 µM 1% | [16]; at 3.7 µM 4% | [16]; at 11.0 µM 7% | [16]; at 33.0 µM 8% | [16]; at 100.0 µM 20% | [3]; at 1.2 µM 2% | [3]; at 3.7 µM 1% | [3]; at 11.0 µM 4% | [3]; at 33.0 µM 12% | [3]; at 100.0 µM 19% | [4]; at 1.2 µM 28% | [4]; at 3.7 µM 47% | [4]; [17] -49% | [5]; at 1.2 µM 6% | [5]; at 3.7 µM 43% | [5]; [17] 22% | [5]; at 11.0 µM 69%
